Screens: PubChem BioAssay, several laboratories
Rows were chosen to be rich in hits. Some 2.6% of all compounds tested hit in one or more screens of this group.
MLLE-PAM2 inh = blocks PAM2 peptide binding to the PABP1 MLLE domain; GST-MLLE / FITC-PAM2 fluorescence polarization; inhibition, % at 20 µM; 360,000 compounds, 0.36% hits; P11940; in the data active = inhibition above about 35%, passing the limit was not always enough;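 note: plate controls were DMSO wells with GST-MLLE for no effect and wells lacking GST-MLLE protein for full effect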
Target sequence (P11940 whole entry, looked up, the tested form may be a part): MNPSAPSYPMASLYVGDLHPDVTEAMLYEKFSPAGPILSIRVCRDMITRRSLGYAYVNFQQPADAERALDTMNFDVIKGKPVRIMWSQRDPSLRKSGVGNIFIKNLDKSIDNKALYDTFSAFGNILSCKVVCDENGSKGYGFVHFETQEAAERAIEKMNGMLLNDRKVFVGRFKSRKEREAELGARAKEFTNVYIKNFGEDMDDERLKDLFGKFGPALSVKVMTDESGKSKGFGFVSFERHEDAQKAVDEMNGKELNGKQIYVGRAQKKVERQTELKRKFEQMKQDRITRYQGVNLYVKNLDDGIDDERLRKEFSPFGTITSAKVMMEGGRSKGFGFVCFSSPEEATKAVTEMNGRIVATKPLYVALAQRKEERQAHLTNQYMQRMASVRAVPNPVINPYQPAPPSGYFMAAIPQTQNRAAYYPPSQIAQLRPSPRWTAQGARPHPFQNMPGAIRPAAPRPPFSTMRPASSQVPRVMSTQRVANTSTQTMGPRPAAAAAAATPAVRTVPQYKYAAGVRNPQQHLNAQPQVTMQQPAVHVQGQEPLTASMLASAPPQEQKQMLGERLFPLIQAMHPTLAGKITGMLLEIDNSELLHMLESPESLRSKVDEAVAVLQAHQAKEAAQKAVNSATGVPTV
PHOSPHO1 inh = inhibitors of human PHOSPHO1 phosphatase; Q8TCT1; recombinant PHOSPHO1, absorbance phosphatase assay; inhibition, % at 13.3 µM; 290,000 compounds, 1.1% hits; AID 1565; in the data active = inhibition above about 60%
ABCB6 inh MLPCN = inhibitors of human ABC transporter ABCB6; Q9NP58; K562-ABCB6 porphyrin accumulation, flow cytometry, 1 h; stronger effect = lower value; fluorescence ratio to DMSO, % at 10 µM; 360,000 compounds, 0.19% hits;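 active = fluorescence ratio to DMSO below 75%, the collection mean minus 3 SD; inconclusive = too few cells collected in the well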;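 note: signal is porphyrin accumulated inside mitochondria; 100% equals median channel fluorescence of DMSO control wells; lower ratio means ABCB6 inhibition with less porphyrin fluorescence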
PABP polyA inh = PABP-poly(A) binding inhibition; P11940; PABP-poly(A) RNA binding, fluorescence polarization; calls only at 35 µM; 290,000 compounds, 1% hits; AID 2014;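 note: calls also rest on retests at 20 µM and on dose response follow-up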
eIF4H FP inh = inhibitors of RNA binding by human eIF4H; AID 2012; eIF4H fluorescence polarization binding assay; 290,000 compounds, 0.94% hits; Q15056; inhibition, % at 35 µM;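 note: calls also rest on retests at 20 µM and on dose response follow-up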
AI-2 QS mod = modulators of Vibrio harveyi AI-2 quorum sensing system; Vibrio harveyi JMH597 AI-2 luminescence/OD600 ratio, 9 h; stronger effect = lower value; strain lacks LuxN and CqsS sensors; 0 = neutral-control median; activity change, % at 7.5 µM; 300,000 compounds, 0.4% hits; AID 2094; in the data active = activity change below about -75%, passing the limit was not always enough; inconclusive = no clear call, values can overlap the other calls;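 note: luminescence divided by OD600 gain over 9 h not by final OD600 alone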
JMH597 growth rt = retest: blocks Vibrio harveyi JMH597 growth; shares compounds with AI-2 QS mod; OD600 absorbance, 9 h; lacks LuxN and CqsS sensors; growth inhibition, % at 7.5 µM; 750 compounds, 1% hits; AID 2726;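 active = every replicate shows growth inhibition above 50%; inconclusive = at least half, but not all, replicates pass that cutoff; inactive = fewer than half of replicates pass it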
BB721 const-QS lum = retest counter-screen: lowers luminescence of constitutive-QS Vibrio harveyi BB721 | 9 h | inhibition, % at 7.5 µM | shares compounds with AI-2 QS mod | AID 2727 | 750 compounds, 95% hits;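 active = inhibition above about 80% in every replicate, not just on average, limit read from the data; inconclusive = at least half of replicates past the limit, but not all; inactive = fewer than half of replicates past the limit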
BB721 growth rt = retest: blocks Vibrio harveyi BB721 growth | OD600 absorbance, 9 h | 750 compounds, 3% hits | growth inhibition, % at 7.5 µM | shares compounds with AI-2 QS mod;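 active = every replicate shows growth inhibition above 50%; inconclusive = at least half but not all replicates above 50% inhibition; inactive = under half of replicates above 50% inhibition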
JMH597 AI-2 mod = Vibrio harveyi AI-2 signaling luminescence modulation – JMH597 strain, confirmation. shares compounds with AI-2 QS mod. Vibrio harveyi JMH597 AI-2 quorum sensing luminescence, 9 h; luxN and CqsS knockout, AI-2 only. inhibition, % at 7.5 µM. 750 compounds, 97% hits. AID 2736;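 active = every replicate shows more than 75% inhibition of signal versus neutral control wells; inconclusive = half to three quarters of replicates exceed 75% inhibition; inactive = fewer than half of replicates exceed 75% inhibition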
* = called active by the depositor; i = inactive; ? = inconclusive; nt = no result shown; + = active, no number. Unless noted, the rule behind the calls is not given here.

SMILES	MLLE-PAM2 inh	PHOSPHO1 inh	ABCB6 inh MLPCN	PABP polyA inh	eIF4H FP inh	AI-2 QS mod	JMH597 growth rt	BB721 const-QS lum	BB721 growth rt	JMH597 AI-2 mod
Cc1ccc(C(=O)OCC(=O)c2c[nH]c3ccccc23)cc1	-3	2	96	i	1	-79*	1	77*	13	86*
CN(C)S(=O)(=O)c1ccc(C(=O)OCC(=O)c2ccc3c(c2)NC(=O)CO3)cc1	2	38	101	i	8	-95*	-10	?	-8	85*
O=C(/C=C/c1ccco1)c1ccc(O)cc1	nt	32	nt	i	48	3	nt	nt	nt	nt
COc1ccccc1CNC(=O)Nc1nc(C(N)Cc2ccc(Cl)cc2)cs1 (centres undefined)	5	nt	98	nt	nt	nt	nt	nt	nt	nt
c1ccc(OCCCc2nc(-c3cccnc3)no2)cc1	2	-11	98	i	-9	-93*	7	98*	-15	99*
O=C(COc1ncnc2ccccc12)Nc1ccc(Cl)c([N+](=O)[O-])c1	-5	-27	99	i	0	-97*	-21	100*	-10	100*
CCOC(=O)c1ccc(S(=O)(=O)Nc2ccc3cn[nH]c3c2)cc1	-9	46	89	i	-1	-90*	28	95*	28	97*
O=C(NCc1ccccc1Cl)C(=O)c1c[nH]c2ccccc12	-2	29	99	i	-9	-83*	-15	94*	16	95*
Cc1ccc(CSc2nnc(-c3ccco3)o2)cc1	-3	13	105	i	8	-82*	35	96*	6	98*
Cc1ccccc1-c1nnc(SCc2ccccc2F)o1	-3	-9	96	i	-6	-81*	36	95*	17	96*
O=C(N/N=C/c1ccc(O)cc1O)c1ccncc1	-8	30	99	i	17	101	nt	nt	nt	nt
Cc1ccc(CCC(=O)Nc2ccc([N+](=O)[O-])cc2)o1	3	30	107	i	-5	-91*	9	97*	-14	98*
O=C(O)c1ccc(N/N=C/c2ccc(-c3ccc(Cl)cc3Cl)o2)cc1	-5	16	99	+	76	-90*	19	98*	1	97*
O=C(NCCO)c1ccc(-c2ccc3nncn3c2)cc1	10	nt	100	nt	nt	nt	nt	nt	nt	nt
Cc1ccccc1-c1ccc(=O)n(CC(=O)Nc2ccc(S(=O)(=O)N(C)C)cc2)n1	0	-100	101	i	-1	-87*	21	93*	7	96*
Cc1ccc(S(=O)(=O)NC(=O)NCc2ccc(Cl)cc2)cc1	-3	-3	80	i	-5	37	nt	nt	nt	nt
C(=C\c1ccccc1)/CN1CCN(C(c2cccc3ccccc23)c2nnnn2C2CCCC2)CC1 (centres undefined)	-8	nt	97	nt	nt	nt	nt	nt	nt	nt
COC/C=C/C1=CC2=CC(=O)C(C)(OC(=O)c3cnc4ccccc4n3)C(=O)C2=CN1c1ccc(OC)cc1 (centres undefined)	5	nt	100	nt	nt	38	nt	nt	nt	nt
Cc1ccc(C(=O)NCCc2ccc(S(=O)(=O)N3CCCC3)cc2)cc1	2	19	97	i	-5	-79*	20	93*	12	96*
O=C(C(=NNc1ccccc1)C(=S)Nc1ccccc1)c1ccccc1	14	nt	99	nt	nt	nt	nt	nt	nt	nt
CCC(=O)Nc1nnc(SCC(=O)NCC2CCCO2)s1 (centres undefined)	-3	10	97	i	-6	-7	nt	nt	nt	nt
Cn1c(=O)n(C)c2cc(NC(=O)CCl)ccc21	-10	18	101	i	-9	-88*	16	87*	42	89*
CCc1nnc(NC(=O)CSc2nnc(COc3cccc(C)c3)o2)s1	-20	88*	102	i	-5	-90*	13	96*	-13	98*
